In article PMC13494018:
Values without a mark were called inactive. No rule for the calls is given here.

Molecular target: CD276, Q5ZPR3
Sequence (Q5ZPR3 whole entry): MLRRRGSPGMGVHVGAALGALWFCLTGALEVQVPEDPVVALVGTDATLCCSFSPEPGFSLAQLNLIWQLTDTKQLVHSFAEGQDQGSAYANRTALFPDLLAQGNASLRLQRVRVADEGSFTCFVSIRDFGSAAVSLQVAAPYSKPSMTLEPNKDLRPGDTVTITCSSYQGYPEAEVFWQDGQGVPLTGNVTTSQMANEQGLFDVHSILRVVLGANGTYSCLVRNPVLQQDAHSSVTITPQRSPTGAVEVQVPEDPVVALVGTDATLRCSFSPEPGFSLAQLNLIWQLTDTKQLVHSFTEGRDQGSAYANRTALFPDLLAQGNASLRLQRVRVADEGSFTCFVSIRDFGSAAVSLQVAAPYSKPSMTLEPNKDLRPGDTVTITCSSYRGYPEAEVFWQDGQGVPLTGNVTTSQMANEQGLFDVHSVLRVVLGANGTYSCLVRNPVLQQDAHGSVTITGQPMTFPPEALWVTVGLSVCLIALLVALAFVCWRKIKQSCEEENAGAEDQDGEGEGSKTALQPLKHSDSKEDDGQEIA

B1: design_623_6e2e8b1f-5d9a-4413-9869-27a184816b12_1249_dldesign_0_cycle1_af2pred (protein)
chain: AEAAKAAALEVLALAQEYYDQAKKNAAKIAPEKLKKADEAYAKALAALAAGDYGLAAHYAMLAYSYSSTGLQEA
  binding in a display sort: not found

B2: design_622_fcc41892-afde-4fb9-b6e8-b664fffd6a75_1399_dldesign_0_cycle1_af2pred (protein)
chain: GAALAAAKGVAEQVKRVAEEAEAADPSLAPIMEEYKRRAEELLKKAQENASDEAKVNEYLAELVELLGEVARLRREALAA
  binding in a display sort: not found

B3: design_622_fcc41892-afde-4fb9-b6e8-b664fffd6a75_1677_dldesign_0_cycle1_af2pred (protein)
chain: MEELEELKERSEEVKKRAEEAKKKGEELKKKSPKTAVAGNAVIALAKSAKELAEDPEKVEQAEKVLEIAEAIIKAA
  binding in a display sort: not found

B4: design_622_fcc41892-afde-4fb9-b6e8-b664fffd6a75_1477_dldesign_0_cycle1_af2pred (protein)
chain: GEAVQTAVDALKLLSEERRRAAALVAADPENAEARAILERLEESFRAVARAAANPATAQEVGEAGIAEAERARERLAALA
  binding in a display sort: not found

B5: design_623_6e2e8b1f-5d9a-4413-9869-27a184816b12_1170_dldesign_0_cycle1_af2pred (protein)
chain: MSQAVLNTAKIAIETAGRSSPEEAKKLVEQAVDIASSASDENKKELVKYAKELAKKDPSSKEFYEAAAKKIEATL
  binding in a display sort: not found

B6: design_623_6e2e8b1f-5d9a-4413-9869-27a184816b12_1349_dldesign_0_cycle1_af2pred (protein)
chain: DRLREIAAALAKEVAEATGADPATTEKLAELLAAVLEANQQGPEAFAAAYSKLVDFTVSTGSDALLAKAGAAVSRGLRALG
  binding in a display sort: not found

B7: design_623_6e2e8b1f-5d9a-4413-9869-27a184816b12_258_dldesign_0_cycle1_af2pred (protein)
chain: ASEAAAQTITRGVAELRERFADLSPEALAALAAAQQAALLAAIQGDFEAAAAEVVRGAEAVGAISPHTEEIRALGRATAERILALA
  binding in a display sort: not found

B8: design_622_fcc41892-afde-4fb9-b6e8-b664fffd6a75_1873_dldesign_0_cycle1_af2pred (protein)
chain: NALVQAGKIAAQAAVSLAKNAIAHADEMSPEGLQGAIDVATALIEYAEKAAKEDPEVAKLVEEAKKLVAEAKAVLAAR
  binding in a display sort: not found

B9: design_622_fcc41892-afde-4fb9-b6e8-b664fffd6a75_1801_dldesign_0_cycle1_af2pred (protein)
chain: QALLEAASAIVEAAELAAKEVGPAAANALLTEAGKLLATGEAGLKAAVAEIDKVAKQASPEVAKKLLELRDKAAA
  binding in a display sort: not found

B10: design_623_6e2e8b1f-5d9a-4413-9869-27a184816b12_569_dldesign_0_cycle1_af2pred (protein)
chain: NAAAQATVAAIVKQLRKRAEEEAGNPEIAKALKDGAEAVKEAGKKGIGAAVETLKETYAKVAELRAAQAAA
  binding in a display sort: not found

B11: design_623_6e2e8b1f-5d9a-4413-9869-27a184816b12_824_dldesign_0_cycle1_af2pred (protein)
chain: MEEKIKEAEKLYLEGLKAAGAAHAAIVKGDVAAAKKALEKLKEIAEKLKELGKESEEAKKIAENAEKLYEVTKAAVDAAAAA
  binding in a display sort: not found

B12: design_623_6e2e8b1f-5d9a-4413-9869-27a184816b12_1242_dldesign_0_cycle1_af2pred (protein)
chain: AAARRTALGLQRGASVIAYAKEVGVPEAGRRAGLLVVLALAGGAALGAAAAAAAEALAEELAAAGYPGFGTFVRGILRAARAEAA
  binding in a display sort: not found

B13: design_622_fcc41892-afde-4fb9-b6e8-b664fffd6a75_1610_dldesign_0_cycle1_af2pred (protein)
chain: DDAAKLASLREFLAQLVEIAKAGNAEQARVMARNARAAARSVAAAVASAAEALALGAEAEAEILAIAQEKAAAA
  binding in a display sort: not found

B14: design_623_6e2e8b1f-5d9a-4413-9869-27a184816b12_221_dldesign_0_cycle1_af2pred (protein)
chain: EEEEKRAAAKEAAALLEAAADDPATRGELVLQAIALLTRYPELAPYASAATRALALAAQEGVAAGAAALREVAAGVKALAE
  binding in a display sort: not found

B15: design_623_6e2e8b1f-5d9a-4413-9869-27a184816b12_287_dldesign_0_cycle1_af2pred (protein)
chain: AAAAKAALAAAKAKADEVAKYAEEVDPELGKEIKAKQADLTKAAQDGLAISPALAKGAANMLAAYAESAKKKAEKLAKEK
  binding in a display sort: not found

B16: design_622_fcc41892-afde-4fb9-b6e8-b664fffd6a75_2329_dldesign_0_cycle1_af2pred (protein)
chain: AALREEAKKRVDAAVAAADAAAAADPLAGAIAYGELAVETARLAAELARADPAAGAEMRAKLVDISQKAIALALAAG
  binding in a display sort: not found

B17: design_623_6e2e8b1f-5d9a-4413-9869-27a184816b12_873_dldesign_0_cycle1_af2pred (protein)
chain: SENVKKAKALAAKSKELLEKAKKGDAETAQKALKEISKLANELAKLATSSPAADQAATNAALAVAVEAAEEASKIAREKKA
  binding in a display sort: not found

B18: design_622_fcc41892-afde-4fb9-b6e8-b664fffd6a75_2361_dldesign_0_cycle1_af2pred (protein)
chain: EQEKKAKELLKKVKELAKKAEETIKAGIAAGLPKEEIVGKGGELVVEAAKKAAELARVGTPEQAAEARKIVAAAIKYLLKVAAA
  binding in a display sort: not found

B19: design_622_fcc41892-afde-4fb9-b6e8-b664fffd6a75_2191_dldesign_0_cycle1_af2pred (protein)
chain: MKEEVEKLKKEAEKLVKEAKAAAEAGDSGKAVSLASEAFKVARELEKLPESKELGKELKAKAHEVLTLAAK
  binding in a display sort: not found

B20: design_623_6e2e8b1f-5d9a-4413-9869-27a184816b12_262_dldesign_0_cycle1_af2pred (protein)
chain: GAAEARAQAEKTFAEAIEVGKEALKEAEKLKEKDKEKAEKYIKKINELLHELFRAMALSMTDPEAGLKAIEEQLKKLKEVLKEIKE
  binding in a display sort: not found

B21: design_622_fcc41892-afde-4fb9-b6e8-b664fffd6a75_1828_dldesign_0_cycle1_af2pred (protein)
chain: EAAAREAAARRLAAALEAAEAAAAGPLGPRVAVAAAEVALEVLAAHPRLSPEAVRAAHRLLVLGGRAAGILAA
  binding in a display sort: not found

B22: design_622_fcc41892-afde-4fb9-b6e8-b664fffd6a75_1878_dldesign_0_cycle1_af2pred (protein)
chain: GRQQELNQALGLTLEAAKKASELNKEVLPLVNEAASLIAKAYLTGDKELLKKAIEKLKKAAELASEEVKVLLKKAAEHAKKAIEL
  binding in a display sort: not found

B23: design_622_fcc41892-afde-4fb9-b6e8-b664fffd6a75_2349_dldesign_0_cycle1_af2pred (protein)
chain: LTEELARETARGQRYAAELIALDPAAQELLEQVRRLSAAALQALLAGDEELAKKLAEEVKRLAEEIKARAEALK
  binding in a display sort: not found

B24: design_622_fcc41892-afde-4fb9-b6e8-b664fffd6a75_2371_dldesign_0_cycle1_af2pred (protein)
chain: SAAAAESNQELAKQLKAIAQANAKAGDAEAVERVARSAAAAAKAVSEHPEAQKALTEAAKEAQKLAQQVKAA
  binding in a display sort: not found

B25: design_622_fcc41892-afde-4fb9-b6e8-b664fffd6a75_1795_dldesign_0_cycle1_af2pred (protein)
chain: ANAQLAKGYLTAGQVYLQSPDAAYQEQAATAAQAAAAYAEADPAMADLAKQAKALEAEAKAKAAAAKAAA
  binding in a display sort: not found

B26: design_623_6e2e8b1f-5d9a-4413-9869-27a184816b12_67_dldesign_0_cycle1_af2pred (protein)
chain: SREEELERVEEAIATARDVLAGAELTAAQVSPELAAAALRSAARTAVVLFEGEARRAEDEEARERLRKAAEEARKVAA
  binding in a display sort: not found

B27: design_623_6e2e8b1f-5d9a-4413-9869-27a184816b12_997_dldesign_0_cycle1_af2pred (protein)
chain: EGEKLWKEAKALTDQAKALAAQAQATTDAAQAKQYAIEAAAATTEAMRLASEAARLLGPEKQEEANRLVQEATQALVAATQAAQALA
  binding in a display sort: not found

B28: design_622_fcc41892-afde-4fb9-b6e8-b664fffd6a75_2129_dldesign_0_cycle1_af2pred (protein)
chain: AAAEAAARAALLAEGLALAHQAATFAAMAEYSPGVAPLAERARARLEAVTAAATPEVAAEIRAAYEASLARVRAALA
  binding in a display sort: not found

B29: design_623_6e2e8b1f-5d9a-4413-9869-27a184816b12_254_dldesign_0_cycle1_af2pred (protein)
chain: DDLTQAQIALAAAQALIKNAKAVLEDKSASEETLKSAAEAMEVAIQLAKQAEKLAKKADPELAKKAKEVKKEAEKVKKELEKKI
  binding in a display sort: not found

B30: design_623_6e2e8b1f-5d9a-4413-9869-27a184816b12_1303_dldesign_0_cycle1_af2pred (protein)
chain: AAAQADALTARGKELYAEGKKKYKEGKKEEAAKLFFEAANDYMRAASLYSKVDPAQAVAALEQMEKAIEEYKKAKE
  binding in a display sort: not found

B31: design_622_fcc41892-afde-4fb9-b6e8-b664fffd6a75_2272_dldesign_0_cycle1_af2pred (protein)
chain: DEAKKQLEIATKMAEYALKQAEAALKDGRTAGTVVPAQVKTLKLLAESAEATGLEEAKKKAEEFKKKAKELEKAAEKAK
  binding in a display sort: not found

B32: design_622_fcc41892-afde-4fb9-b6e8-b664fffd6a75_2288_dldesign_0_cycle1_af2pred (protein)
chain: SAEEEVLAKVKELRDKVEAAAADPAKAAEGAALAQEALAFLEENLPVIRAGGQELKDAVHALLRAIARHNAVYN
  binding in a display sort: not found

B33: design_623_6e2e8b1f-5d9a-4413-9869-27a184816b12_1293_dldesign_0_cycle1_af2pred (protein)
chain: DAIRARAAEVKERAERLLEEGKRLPEIEEQVREMAESAKALADDALAAAATDPAQARLALAAAEALVRSLELLVERAKEEA
  binding in a display sort: not found

B34: design_622_fcc41892-afde-4fb9-b6e8-b664fffd6a75_1948_dldesign_0_cycle1_af2pred (protein)
chain: SEEALLLANQGVALASQGLIAGDDAKVKEGIKKIEEAKKLASPELAKTFDKLKATVEAMAAGTAAARAAAAAAA
  binding in a display sort: not found

B35: design_623_6e2e8b1f-5d9a-4413-9869-27a184816b12_532_dldesign_0_cycle1_af2pred (protein)
chain: AAVAAAIAAGEAAIKTVEALTKQAKTATPEERKAIAEQLRAAAVTLMNAAVASSPAYSPKFGAAAVEALQAAAEAG
  binding in a display sort: not found

B36: design_623_6e2e8b1f-5d9a-4413-9869-27a184816b12_890_dldesign_0_cycle1_af2pred (protein)
chain: SPAARLMEATYRRLEEALEKLERAEELSPEEVLEAARLAEANARFARLAGRQAAAEEGTAEAAEAAAKAEALAEEAEEKAREARERLE
  binding in a display sort: not found

B37: design_623_6e2e8b1f-5d9a-4413-9869-27a184816b12_1233_dldesign_0_cycle1_af2pred (protein)
chain: DAATQAKVKELAEKALNGTPEEAYKATAEAFKISEQAGMEVLAAAAKGKPENAHAALSAYAAGLVAAKKAA
  binding in a display sort: not found

B38: design_623_6e2e8b1f-5d9a-4413-9869-27a184816b12_681_dldesign_0_cycle1_af2pred (protein)
chain: MEEIKEKAKELAETVEAIGEELAKFGLETGNENAITAGVNTAKHVAKYAERLSPEAGKIAEKTKEKVEKLGKKAKAEIAA
  binding in a display sort: not found
